Shown are actives, neighbours in structure and some others; about 1.6% of the full set was active somewhere.
KCNQ2 block: inhibitors of rat KCNQ2 potassium channel; O88943; CHO-K1 KCNQ2, FluxOR thallium flux, 20 min; stronger effect = lower value; B-score at 10 µM; 1.1% of 310,000 active; AID 2156;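 active = fluorescence ratio B-score at most minus 3 library SDs, with starting brightness B-score within 2 library SDs, cut at about -5.5 in these data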
KCNQ2 enhance: enhances the rat KCNQ2 potassium channel | CHO-K1 KCNQ2, FluxOR thallium flux fluorescence; stronger effect = higher value | 0.54% of 310,000 active | B-score at 10 µM;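 active = fluorescence ratio B-score at least 3 SD of library B-scores, with initial fluorescence B-score within 3 of them, cut at about 5.3 in these data; same plate scores as AID 2156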;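 note: B-score of peak minus minimum over baseline fluorescence ratio after K+ and Tl+ stimulus; positive B-score means potentiation of KCNQ2 with more thallium influx and brighter signal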
KCNQ2 inh conf: confirmation of rat KCNQ2 potassium channel inhibitors; activity change, negative = inhibition, % at 10 µM; KCNQ2-expressing cells, thallium flux, inhibition; stronger effect = lower value; 57% of 1,000 active; shares compounds with KCNQ2 block;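 note: 0% = vehicle wells and values are ratio percent relative to vehicle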
KCNQ1 spec: selectivity of KCNQ2 inhibitors against human KCNQ1; shares compounds with KCNQ2 block; KCNQ1-expressing cells, FluxOR thallium flux fluorescence; stronger effect = lower value; activity change, negative = inhibition, % at 10 µM; 15% of 1,000 active;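 active = activity change at least 3 SD of negative controls below their mean in both duplicate wells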;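 note: CHO cells stably transfected with KCNQ1 and depolarized by potassium stimulus; peak minus minimum fluorescence over baseline after thallium addition; 0% = vehicle negative control and -100% = blank without thallium stimulus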
CHO Tl ctr: counter-screen for KCNQ2 inhibitors: effect in parental CHO cells; shares compounds with KCNQ2 block; thallium flux counter-screen; stronger effect = lower value; activity change, % at 10 µM; 14% of 1,000 active;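 note: 0% = vehicle negative controls with stimulus buffer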
KCNQ2 inh confirm: confirmation of rat KCNQ2 potassium channel inhibitors. shares compounds with KCNQ2 block. KCNQ2-expressing cells, automated patch clamp current. calls only at 10 µM. 49% of 550 active. AID 588531
* hit, by the source's call; i = inactive; . = no result shown; + = active, no number. Unless noted, the rule behind the calls is not given here.

SMILES	KCNQ2 block	KCNQ2 enhance	KCNQ2 inh conf	KCNQ1 spec	CHO Tl ctr	others
CN(Cc1ccccc1)S(=O)(=O)c1ccc(Cl)nc1	i	.	.	.	.
COc1ccc(-c2cc(-c3nnc(COC(=O)CC4CC5CCC4C5)o3)c3ccccc3n2)cc1OC (stereo not given)	i	.	.	.	.
CC12CCC(C(=O)Nc3ccccc3Cl)(C(Br)C1=O)C2(C)C (stereo not given)	i	0.87	.	.	.
O=C(Cc1cc(=O)oc2cc(O)ccc12)NC(Cc1ccc(Cl)cc1)C(=O)O (stereo not given)	i	0.15	.	.	.
Cc1cccc(NC(=S)NCc2ccc3c(c2)OCO3)c1	i	0.23	.	.	.
O=C(O)CCCC(=O)N1N=C(c2ccccc2)CC1c1ccc2c(c1)OCO2 (stereo not given)	i	1.6	.	.	.
COc1ccc(Br)cc1S(=O)(=O)N1CCOCC1	i	2	.	.	.
COc1ccc(S(=O)(=O)N2CCCC2C(=O)NCc2ccccc2Cl)cc1 (stereo not given)	i	.	.	.	.
O=c1c2c(n3nnnc3n1Cc1ccccc1)-c1ccccc1CC21CCCC1	i	.	.	.	.
NC(=O)COc1ccc(/C=N\NC(=O)CC(=O)NCCc2ccccc2)cc1	i	1.5	.	.	.
O=[N+]([O-])c1cccc(-c2ccc(CN3CCCCC3)o2)c1	i	.	.	.	.
O=C(CCc1nnc2ccc(N3CCC4(CC3)OCCO4)nn12)NCc1ccccc1Cl	i	.	.	.	.
COc1ccc(CNS(=O)(=O)c2c(C)[nH]c(C)c2C(=O)N2CCCC2)cc1	i	.	.	.	.
O=C(O)Cc1sc(Nc2cccc3ccccc23)nc1-c1ccc(Cl)cc1	-8.2*	-8.2	i	i	i
O=C(c1cccc(Cl)c1)N1CCN(Cc2ccc3c(c2)OCO3)CC1	i	.	.	.	.
Cc1ccc(-c2nnc(N3CCN(C(=O)COc4ccccc4)CC3)c3ccccc23)cc1	-7.6*	-7.6	-27%*	i	i	KCNQ2 inh confirm=+
CN1CCN(C2Cc3ccccc3Sc3cc(C(F)(F)F)ccc32)CC1 (stereo not given)	-7.4*	-7.4	-39%*	-38%*	-30%*	KCNQ2 inh confirm=i
CCC(C)(C)n1nnnc1C(c1ccc(C)cc1)N(Cc1ccco1)Cc1cccs1 (stereo not given)	-9.9*	-9.9	i	i	i
Cc1ccc(OCc2cc(C(=O)N(C)Cc3cnn(-c4ccccc4C)c3)no2)cn1	i	2.5	.	.	.
CC(C)=CCc1cc([C@@H]2CC(=O)c3ccc(O)c(CC=C(C)C)c3O2)ccc1O	-9*	-9	i	i	i
O=[N+]([O-])c1ccc(C2CCCC/C2=N/OCc2ccccc2F)c([N+](=O)[O-])c1 (stereo not given)	-10*	-10	-36%*	i	i	KCNQ2 inh confirm=i
COc1cccc(NC(=O)CN(C)C(=O)/C=C/c2cn(-c3ccccc3)nc2-c2ccc(C)cc2)c1	-9.1*	-9.1	-22%*	i	i	KCNQ2 inh confirm=i
CCCc1cc(C(=O)N(C2CCCCC2)C2CCCCC2)no1	-7.4*	-7.4	i	i	i
O=C1NC2(CCCCCCC2)C(=O)N1Cc1ccc(F)cc1	i	.	.	.	.
O=C(/C=C/c1ccc(Br)o1)Nc1nnc(C2CC2)s1	i	.	.	.	.
SMILES	KCNQ2 block	KCNQ2 enhance	KCNQ2 inh conf	KCNQ1 spec	CHO Tl ctr	others
O=C(COC(=O)c1cccnc1Cl)Nc1nc(-c2ccccc2)cs1	i	0.25	.	.	.
O=C(c1cc(-c2ccccc2)nc2ccccc12)N1CCc2ccccc2C1	-7.8*	-7.8	-28%*	i	i	KCNQ2 inh confirm=+
CCN(C(=O)COC(=O)CCc1c[nH]c2ccccc12)c1c(N)n(Cc2ccccc2)c(=O)[nH]c1=O	i	1.7	.	.	.
COc1ccc(NC(=O)c2c3c(nc4ccccc24)CCN(Cc2ccccc2)C3)c(OC)c1	-11*	-11	i	i	i
Cc1ccnc(NS(=O)(=O)c2ccc(NC(=O)c3cc(-c4ccc(Br)cc4)nc4ccccc34)cc2)n1	i	.	.	.	.
CCCCN(C)C(=O)C1CCN(Cc2cccc(OCc3ccccc3)c2)CC1	i	.	.	.	.
CN1CCN(Cc2cccc(Oc3ccccc3)c2)CC1	i	0.44	.	.	.
COc1ccccc1CNC(=O)COc1ccc(S(=O)(=O)N2CCOCC2)cc1C	i	.	.	.	.
COC(=O)c1ccc(C(=O)OC)c(NC(=O)COC(=O)CC2CC3CCC2C3)c1 (stereo not given)	-11*	-11	i	i	i
CC(Sc1nnc(-c2cccs2)n1Cc1ccccc1)C(=O)NCc1ccc2c(c1)OCO2 (stereo not given)	-9.8*	-9.8	i	i	i
Cc1ccccc1NC(=O)c1sc(Cl)nc1-c1ccccc1	-8.7*	-8.7	i	i	i
Cn1c(=O)c2c(nc(CN3CCc4ccccc4C3)n2Cc2ccc(F)cc2)n(C)c1=O	i	.	.	.	.

Bioassay records deposited in PubChem BioAssay by Johns Hopkins Ion Channel Center.
